From ChEMBL document CHEMBL1157539, “Thousands of chemical starting points for antimalarial lead identification” (Nature, 2010)

Tested on: Plasmodium falciparum
Experiment: GSK_TCMDC: Inhibition of Plasmodium falciparum Dd2 in whole red blood cells, using parasite LDH activity as an index of growth. Test compounds present at 2uM
Assay type: functional

Row | Compound | Inhibition
1 | Cl.N#Cc1ccc2c(c1)CCN(CCC1CCC(NC(=O)/C=C/c3c[nH]c4c(Br)cccc34)CC1)CC2 (stereo not given) | 65%
2 | O=C(O)/C=C\C(=O)O.c1cc(CN2CCCCC2)cc(OCCCNc2ccnc3ccccc23)c1 | 99%
3 | CC1=C(C(=O)Nc2ccc(Cl)cc2)C(c2ccncc2)n2nc(C(F)(F)F)nc2N1 (stereo not given) | 49%
4 | CCc1ccc(-n2c(=O)c3cccnc3n2CC(=O)NC2CCCC2)cc1 | 27%
5 | Cc1ccc(NC(=O)c2ccc3ncccc3c2)cc1OC1CCN(Cc2ccsc2)C1.O=C(O)C(F)(F)F (stereo not given) | 49%

Tested on: HepG2
Experiment: GSK_TCMDC: Percent inhibition of human HepG2 cell line. Test compounds present at 10uM.
Assay type: functional

Row | Compound | Inhibition
6 | Cl.c1ccc2ncc(CNCCCCCCCCNCc3cnc4ccccc4c3)cc2c1 | 8%
7 | O=C(NC1CCN(Cc2ccc(Cl)cc2)CC1)c1cn(-c2ccccc2)nc1-c1cccnc1 | 13%
8 | COCCNc1nc(N2CCC(CNC(=O)c3ccc(-c4ccc(C(=O)N(C)C)cc4C)cc3)CC2)nc2cc(OC)c(OC)cc12 | 12%
9 | Clc1cc(Cl)cc(Nc2ccnc(Nc3cc(Cl)cc(Cl)c3)n2)c1 | 11%
10 | Cc1nc2nc(N)nc(N)c2c(C)c1Cc1cccc(C(N)=O)c1.Cl | 59%
11 | Cl.Clc1cccnc1N1CCN(c2ncccc2Cl)CC1 | 2%
12 | CCN(C(=O)CSc1cc(C)c2cc(C)cc(C)c2n1)C1CCS(=O)(=O)C1 (stereo not given) | 5%
13 | COc1cc2nc(N(C)C)nc(Nc3ccc4c(cnn4Cc4ccccc4)c3)c2cc1OC | 90%
14 | Cl.Nc1nc(N)c2c(ccc3c2ccn3C2CCCCC2)n1 | 67%
15 | O=C(Nc1ccccc1)Nc1ccc(-n2ccc(C(F)(F)F)n2)cc1 | 15%
16 | C=CCOC(=O)N1CCC(CNCc2cccc(-c3ccc(-c4nc5cccc(C)c5[nH]4)s3)c2)C1.O=C(O)C(F)(F)F (stereo not given) | 11%
17 | CCc1ccc(O)c(-c2cc(C(=O)Nc3ccc(OC)c(Cl)c3)[nH]n2)c1 | 15%
18 | COc1cc(OC)c(NC(=O)Nc2ccnc3ccccc23)cc1Cl | 19%
19 | NCCC(=O)Nc1ccc(-c2cnc3[nH]cc(-c4ccc(C(=O)O)cc4)c3c2)cn1.O=C(O)C(F)(F)F | 0%
20 | CNC(=O)NC1=NC(C)(C)N(OCCCOc2cc(Cl)c(Cl)cc2Cl)C(N)=N1 | 7%
21 | Cc1ccccc1NC(=O)C1CSCN1C(=O)OCc1ccccc1 (stereo not given) | 8%
22 | CCOC(=O)c1cnc2cc(N3CCCC3)c(Cl)cc2c1OCC | 0%
23 | COc1ccc2ncc(F)c(CCN3CCC(NCc4cnc5c(c4)NC(=O)CS5)CC3)c2c1.Cl | 16%
24 | Cc1cc(N[C@@H](CC(C)C)C(=O)NC2CCCC2)nc(NCCc2ccc(F)cc2)n1.O=C(O)C(F)(F)F | 15%
25 | COc1ccc(C(=O)Nc2cc(Br)c3c(c2)CNCC3)cc1Br.Cl | 25%

Row | Compound | Inhibition
26 | CCOc1cc(C(=O)NCCCN2CCCCC2C)ccc1-c1nc2cc(Cl)ccc2[nH]1 (stereo not given) | 2%
27 | NC(=O)c1ccsc1NC(=O)CNC(c1ccccc1)c1ccccc1 | 8%
28 | CN1CCN(C(C(=O)NCc2cc(Cl)cc(Cl)c2)c2ccc(NC(=O)Nc3ccccc3)cc2)CC1.O=C(O)C(F)(F)F (stereo not given) | 23%
29 | CN(C)CCNCc1ccc(-c2ccc(-c3nc4cc(F)ccc4[nH]3)cc2)cc1.O=C(O)C(F)(F)F | 8%
30 | CCN(CC)CCN(Cc1ccc(-c2ccc(C(F)(F)F)cc2)cc1)C(=O)CN1C(CCc2cccc(F)c2F)=NS(=O)(=O)c2ccccc21 | 36%
31 | Cl.O=S(=O)(c1ccc(OCc2ccc(Cl)cc2)cc1)c1cc2c(c(-c3ccc(F)cc3)c1)CCN(CC1CC1)CC2 | 0%
32 | CS(=O)(=O)O.FC(F)(F)COc1c(CCNCCCCNCCc2ccc3ccccc3c2OCC(F)(F)F)ccc2ccccc12 | 99%
33 | Cc1cccc(C(=O)Nc2ccnc(N3CCC(N(C)Cc4ccc(C#N)cc4)CC3)c2)c1.O=C(O)C(F)(F)F | 12%
34 | Br.CC1(C)NC(N)=NC(=N)N1OCCCOc1ccccc1Cl | 64%
35 | c1ccc2[nH]c(-c3ccc(-c4ccc(CN5CCC(N6CCCCC6)CC5)cc4)s3)nc2c1 | 26%
36 | CC1(C)N=C(N)N=C(N)N1c1cc(Cl)c(Cl)cc1Cl.Cl | 11%
37 | O=C(NCCc1ccccc1)N(Cc1cccc(-c2ccc(CNCc3ccc4c(c3)OCO4)cc2)c1)C1CCN(Cc2ccccc2)CC1.O=C(O)C(F)(F)F | 11%
38 | COc1ccc2nc(C)cc(Nc3ccc(Oc4ccc(Br)c5ccccc45)c(Cl)c3)c2c1 | 100%
39 | Cc1ccc(C(=O)Nc2ccc(C)c(OC3CCN(Cc4ccco4)C3)c2)cc1.O=C(O)C(F)(F)F (stereo not given) | 10%
40 | CCOC(=O)c1ccc(NC(=O)Nc2ccc(-c3ccc(-c4nc5cccc(C)c5[nH]4)s3)cc2)cc1 | 60%
41 | Cl.N#Cc1ccc2c(c1)CCN(CCC1CCC(NC(=O)/C=C/c3c[nH]c4c(Br)cccc34)CC1)CC2 (stereo not given) | 32%
42 | O=C(O)/C=C\C(=O)O.c1cc(CN2CCCCC2)cc(OCCCNc2ccnc3ccccc23)c1 | 48%
43 | CC1=C(C(=O)Nc2ccc(Cl)cc2)C(c2ccncc2)n2nc(C(F)(F)F)nc2N1 (stereo not given) | 25%
44 | CCc1ccc(-n2c(=O)c3cccnc3n2CC(=O)NC2CCCC2)cc1 | 0%
45 | Cc1ccc(NC(=O)c2ccc3ncccc3c2)cc1OC1CCN(Cc2ccsc2)C1.O=C(O)C(F)(F)F (stereo not given) | 5%
